# About 410 targets per protein were measured; listed, in parts, are those with the strongest signals and a random draw of the rest.
# Tests used:
# Assay in all cases: glycan array binding signal (z-score within array); higher = stronger binding
# Conditions in all cases: glycan notation: IUPAC condensed, linker removed
# GalNAc(a1-3)GalNAc = target: GalNAc(a1-3)GalNAc
# How it was run: (§1)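 Glycan array data came from 3228 arrays in the Consortium for Functional Glycomics database, and only arrays with an available protein sequence were kept. Glycan names were put into IUPAC-condensed notation, and columns mapping to the same glycan were averaged. The binding signal is a within-array Z-score, averaged across arrays of one protein sequence run at different concentrations or buffers and across linkers. A negative Z-score can be read as non-binding.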
# [1] = target: GalNAc(b1-4)GlcNAc(b1-2)Man(a1-3)[GalNAc(b1-4)GlcNAc(b1-2)Man(a1-6)]Man(b1-4)GlcNAc(b1-4)GlcNAc
# How it was run: as §1
# [2] = target: GalNAc(b1-4)GlcNAc(b1-3)GalNAc(b1-4)GlcNAc
# How it was run: as §1
# Glc(a1-6)Glc(a1-6)Glc = target: Glc(a1-6)Glc(a1-6)Glc
# How it was run: as §1
# GlcA(b1-3)Gal = target: GlcA(b1-3)Gal
# How it was run: as §1
# [3] = target: GlcNAc(b1-2)Man(a1-3)[GlcNAc(b1-4)][GlcNAc(b1-2)Man(a1-6)]Man(b1-4)GlcNAc(b1-4)[Fuc(a1-6)]GlcNAc
# How it was run: as §1
# [4] = target: GlcNAc(b1-3)Gal(b1-4)GlcNAc(b1-2)[GlcNAc(b1-3)Gal(b1-4)GlcNAc(b1-6)]Man(a1-6)[GlcNAc(b1-3)Gal(b1-4)GlcNAc(b1-2)Man(a1-3)]Man(b1-4)GlcNAc(b1-4)GlcNAc
# How it was run: as §1
# [5] = target: GlcNAc(b1-3)Gal(b1-4)GlcNAc(b1-3)Gal(b1-4)GlcNAc(b1-2)Man(a1-3)[GlcNAc(b1-3)Gal(b1-4)GlcNAc(b1-3)Gal(b1-4)GlcNAc(b1-2)Man(a1-6)]Man(b1-4)GlcNAc(b1-4)[Fuc(a1-6)]GlcNAc
# How it was run: as §1
# [6] = target: GlcNAc(b1-3)Gal(b1-4)GlcNAc(b1-3)Gal(b1-4)GlcNAc(b1-2)[GlcNAc(b1-3)Gal(b1-4)GlcNAc(b1-3)Gal(b1-4)GlcNAc(b1-6)]Man(a1-6)[GlcNAc(b1-3)Gal(b1-4)GlcNAc(b1-3)Gal(b1-4)GlcNAc(b1-2)Man(a1-3)]Man(b1-4)GlcNAc(b1-4)[Fuc(a1-6)]GlcNAc
# How it was run: as §1
# [7] = target: GlcNAc(b1-3)Gal(b1-4)GlcNAc(b1-3)GalNAc
# How it was run: as §1
# [8] = target: Kdn(a2-3)Gal(b1-4)[Fuc(a1-3)]GlcNAc
# How it was run: as §1
# [9] = target: Man(a1-2)Man(a1-2)Man(a1-3)Man
# How it was run: as §1
# [10] = target: Neu5Ac(a2-3)Gal(b1-3)GalNAc
# How it was run: as §1
# [11] = target: Neu5Ac(a2-3)Gal(b1-3)GalNAc6S
# How it was run: as §1
# [12] = target: Neu5Ac(a2-3)Gal(b1-3)GlcNAc(b1-6)GalNAc
# How it was run: as §1
# [13] = target: Neu5Ac(a2-3)Gal(b1-3)[Fuc(a1-4)]GlcNAc(b1-3)Gal(b1-3)[Fuc(a1-4)]GlcNAc
# How it was run: as §1
# [14] = target: Neu5Ac(a2-3)Gal(b1-3)[Neu5Ac(a2-6)]GlcNAc(b1-3)[Fuc(a1-3)[Gal(b1-4)]GlcNAc(b1-6)]Gal(b1-4)Glc
# How it was run: as §1
# [15] = target: Neu5Ac(a2-3)Gal(b1-4)GlcNAc(b1-3)Gal(b1-4)GlcNAc(b1-3)[Neu5Ac(a2-3)Gal(b1-4)GlcNAc(b1-3)Gal(b1-4)GlcNAc(b1-6)]GalNAc
# How it was run: as §1
# [16] = target: Neu5Ac(a2-3)Gal(b1-4)GlcNAc(b1-6)[Gal(b1-3)]GalNAc
# How it was run: as §1
# [17] = target: Neu5Ac(a2-3)Gal(b1-4)[Fuc(a1-3)]GlcNAc(b1-3)Gal(b1-4)GlcNAc
# How it was run: as §1
# [18] = target: Neu5Ac(a2-6)Gal(b1-4)GlcNAc(b1-2)Man(a1-3)[Neu5Ac(a2-6)Gal(b1-4)GlcNAc(b1-2)Man(a1-6)]Man(b1-4)GlcNAc(b1-4)[Fuc(a1-6)]GlcNAc
# How it was run: as §1
# [19] = target: Neu5Ac(a2-6)Gal(b1-4)GlcNAc(b1-3)Gal(b1-4)GlcNAc(b1-3)Gal(b1-4)GlcNAc
# How it was run: as §1
# [20] = target: Neu5Ac(a2-6)Gal(b1-4)GlcNAc(b1-3)Gal(b1-4)GlcNAc(b1-3)Gal(b1-4)GlcNAc(b1-2)Man(a1-3)[Neu5Ac(a2-6)Gal(b1-4)GlcNAc(b1-3)Gal(b1-4)GlcNAc(b1-3)Gal(b1-4)GlcNAc(b1-2)Man(a1-6)]GalNAc
# How it was run: as §1
# [21] = target: Neu5Ac(a2-6)Gal(b1-4)GlcNAc(b1-3)GalNAc
# How it was run: as §1
# [22] = target: Neu5Ac(a2-8)Neu5Ac(a2-3)[GalNAc(b1-4)]Gal(b1-4)Glc
# How it was run: as §1
# [23] = target: Neu5Ac(a2-8)Neu5Ac(a2-8)Neu5Ac(a2-3)Gal(b1-4)Glc
# How it was run: as §1
# [24] = target: Neu5Ac(a2-8)Neu5Gc(a2-3)Gal(b1-4)GlcNAc
# How it was run: as §1
# [25] = target: Neu5Gc(a2-3)Gal(b1-3)[Fuc(a1-4)]GlcNAc
# How it was run: as §1
binder,measurement,setting,value
PX14343F-bfa-562-20-562 (Bacteroides fragilis) (protein) CDDFLDSFPQDTVTNENFWKSKEDADKVLVDIYASLLPKDAIFFDEAMSDNAYLVWDWWGGAQQVANGSYTTSGEIPTNRWNGSYEVIRKCWFLLEGIEKIEDISEQDKNKIIGETYFMLAYNYYVLTSYFGDVPLVTKTLAIPESKQLVRTPKAEVVDYAINKLKEAAVMLEGLSQEKGRVTADACRFLIARMYLYNGDYSNVLETVKLLEGKYQLYREGDTPYEDLFSGVAENSCEVILSVVCDKRVGEIYTSHGGNGIMLLKGITGEDPYRGVTPSGSLVDAYPMADGRLIHEAGSSYDPKKPYEGRDPRFYQSIVYPTGQIKYLDVETGTVKERLYDPEDPTTVPEHQYNYSQPSATGYMWNKYIDYSVYAMNSVWDCTNDIIVFRYADVLLMKAEALLQTKGESAKEEVCNLIDQLRDRCSCGRVHRENYNSKDELMELLKNERRIELANEGLRYMDLIRWKDAEKNTIVTGVGLTGQMYGAYMRKDGVGKDDKTVDVDNTPRRYIETRYFNASKGYLFPIPQKERDLNPNLTQNPNW,glycan array binding signal (z-score),GalNAc(a1-3)GalNAc,0.306
same,glycan array binding signal (z-score),[1],2.1
same,glycan array binding signal (z-score),[2],0.152
same,glycan array binding signal (z-score),Glc(a1-6)Glc(a1-6)Glc,-0.43
same,glycan array binding signal (z-score),GlcA(b1-3)Gal,-0.822
same,glycan array binding signal (z-score),[3],-0.489
same,glycan array binding signal (z-score),[4],1.87
same,glycan array binding signal (z-score),[5],1.72
same,glycan array binding signal (z-score),[6],0.546
same,glycan array binding signal (z-score),[7],0.486
same,glycan array binding signal (z-score),[8],-0.468
same,glycan array binding signal (z-score),[9],-0.59
same,glycan array binding signal (z-score),[10],-0.546
same,glycan array binding signal (z-score),[11],-0.506
same,glycan array binding signal (z-score),[12],1.15
same,glycan array binding signal (z-score),[13],-0.121
same,glycan array binding signal (z-score),[14],-0.957
same,glycan array binding signal (z-score),[15],1.61
same,glycan array binding signal (z-score),[16],-0.723
same,glycan array binding signal (z-score),[17],0.262
same,glycan array binding signal (z-score),[18],1.09
same,glycan array binding signal (z-score),[19],-0.047
same,glycan array binding signal (z-score),[20],2.16
same,glycan array binding signal (z-score),[21],-0.734
same,glycan array binding signal (z-score),[22],1.74
same,glycan array binding signal (z-score),[23],0.121
same,glycan array binding signal (z-score),[24],19.1
same,glycan array binding signal (z-score),[25],-0.055
